Measurements published in PubChem BioAssay AID1817 (Sanford-Burnham Center for Chemical Genomics, 2009).
About 50 (0.02%) of roughly 290,000 compounds were called active.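 Rule for the calls: active = displacement of at least 50% at 20 µM, with a fluorescence ratio check between 0.3 and a set limit; inactive = the rest.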 Many of the other results were omitted from the sample, so actives are more common in it than they were. Measured potencies and affinities stand elsewhere.

The compounds below were run against E3 ubiquitin-protein ligase SIAH1 (Homo sapiens) (UniProt Q8IUQ4) (assay: blockers of Siah-1 interaction with plectin peptide – biochemical, fluorescence polarization, rhodamine-plectin, uHTS, primary screen (AID 1817;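 note: plate controls were Siah plus tracer with DMSO for no effect and tracer alone without Siah for full effect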)). Conditions: Siah-1 / rhodamine-plectin peptide fluorescence polarization; at 20 µM; stronger effect = higher value.
E3 ubiquitin-protein ligase SIAH1 (Homo sapiens), sequence (Q8IUQ4 whole entry, looked up): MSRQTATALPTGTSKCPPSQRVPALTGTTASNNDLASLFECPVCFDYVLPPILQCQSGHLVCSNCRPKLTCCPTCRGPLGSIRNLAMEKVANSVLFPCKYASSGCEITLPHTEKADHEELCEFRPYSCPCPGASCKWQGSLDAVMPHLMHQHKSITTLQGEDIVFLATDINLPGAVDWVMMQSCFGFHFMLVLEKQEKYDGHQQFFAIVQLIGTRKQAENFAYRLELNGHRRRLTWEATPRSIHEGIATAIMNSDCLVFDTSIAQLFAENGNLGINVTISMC

Question: For `Cc1oc2cc(O)ccc2c(=O)c1-c1ccccc1`, which displacement is on record?
Answer: The displacement was 8.8% (inactive).

Question: How did the displacement turn out when `COCCNC(=O)/C(C#N)=C/c1ccc(OCc2ccc(F)cc2)cc1` was run?
Answer: The displacement was -1.7% (inactive).

Question: For `COc1ccccc1N(CC(=O)NCCSc1ccc(Cl)cc1)S(C)(=O)=O`, which displacement is on record?
Answer: The displacement was -0.3% (inactive).

Question: How did the displacement turn out when `CC(=O)Nc1cccc(Oc2ncccc2[N+](=O)[O-])c1` was run?
Answer: Its displacement is -3% (inactive).

Question: How did the displacement turn out when `CN(C)C(=O)c1ccc2c(c1[N+](=O)[O-])C(=O)c1ccccc1C2=O` was run?
Answer: Its displacement is 60.6% (active).

Question: With `Cc1nc(N)sc1-c1csc(Nc2ncccn2)n1` as the compound, how does the displacement read?
Answer: Its displacement is 57.3% (active).

Question: With `Oc1ccc(/C=N/Nc2cccc3cccnc23)c(O)c1` as the compound, how does the displacement read?
Answer: Its displacement is -3.9% (inactive).

Question: For `Cc1cccc(C(=O)NNC(=O)c2ccc(S(=O)(=O)N3CCOCC3)cc2)c1`, which displacement is on record?
Answer: Its displacement is -3.9% (inactive).

Question: Which displacement does the source give for `COc1ccc(-c2cc(C(=O)N3CCc4ccccc4C3)no2)cc1` here?
Answer: The displacement was 0.3% (inactive).

Question: For `CCN1CCN(c2cc(N3CCN(C(=O)c4ccco4)CC3)c3c4c(onc24)-c2ccccc2C3=O)CC1`, which displacement is on record?
Answer: The displacement was 51.9% (inactive).

Question: How did the displacement turn out when `CCc1nnc(NS(=O)(=O)c2ccc(NC(=S)NC(=O)/C=C/c3ccc(OC)cc3)cc2)s1` was run?
Answer: The displacement was 51.9% (active).

Question: How did the displacement turn out when `CCCn1c(=C(C#N)C#N)s/c(=C2\C=Cc3ccccc3N2CC)c1=O` was run?
Answer: The displacement was 65.1% (active).

Question: How did the displacement turn out when `Cc1nc(N)sc1-c1csc(Nc2ccccc2)n1` was run?
Answer: Its displacement is 3.2% (inactive).

Question: For `COc1ccc(-c2nc(CN3CCN(Cc4cccc(F)c4)CC3)c(C)o2)cc1`, which displacement is on record?
Answer: Its displacement is 13.6% (inactive).

Question: For `CC(C)(C)c1nnc(N/N=C/c2ccc(O)cc2)n(N)c1=O`, which displacement is on record?
Answer: Its displacement is 18.4% (inactive).

Question: How did the displacement turn out when `CC(NC(=O)C1CCCN(S(=O)(=O)c2cccs2)C1)c1ccccc1` (stereo not given) was run?
Answer: Its displacement is 0.2% (inactive).

Question: For `O=C(NN1C(=O)C2C(C1=O)C1C=CC2C12CC2)c1ccncc1` (stereo not given), which displacement is on record?
Answer: The displacement was 0.7% (inactive).

Question: Which displacement does the source give for `O=C(NC(=S)Nc1ccc(S(=O)(=O)Nc2nccs2)cc1)c1ccccc1` here?
Answer: Its displacement is -2.4% (inactive).

Question: `CCC(NC(=O)CCc1c(C)c2cc3c(C)c(C)oc3cc2oc1=O)C(=O)N[C@@H](Cc1ccccc1)C(=O)O` (stereo not given in full) was tested. Which displacement did it give?
Answer: The displacement was 34.5% (inactive).

Question: For `CCO/C=C1/C(=O)N(CC)c2ccccc21`, which displacement is on record?
Answer: The displacement was -7.3% (inactive).

Question: How did the displacement turn out when `CCCc1nnc(NC(=O)C2CC(=O)N(CCc3ccc(F)cc3)C2)s1` (stereo not given) was run?
Answer: Its displacement is 24.3% (inactive).

Question: With `COc1cccc(CNC(=O)C2CCCN(S(=O)(=O)c3c(C)n[nH]c3C)C2)c1` (stereo not given) as the compound, how does the displacement read?
Answer: The displacement was -0.6% (inactive).

Question: With `CCc1nnc(NS(=O)(=O)c2ccc(NC(=S)NC(=O)/C=C/c3cccs3)cc2)s1` as the compound, how does the displacement read?
Answer: The displacement was 15.5% (inactive).

Question: Which displacement does the source give for `COCCCNc1oc(-c2ccccc2Cl)nc1C#N` here?
Answer: Its displacement is -5.3% (inactive).

Question: `CC(NC(=O)C(=O)c1cn(CC(=O)N2CCOCC2)c2ccccc12)c1ccccc1` (stereo not given) was tested. Which displacement did it give?
Answer: The displacement was 1.9% (inactive).

Question: For `CCc1nnc(NS(=O)(=O)c2ccc(NC(=S)NC(=O)/C=C/c3ccccc3)cc2)s1`, which displacement is on record?
Answer: The displacement was 11.7% (inactive).

Question: Which displacement does the source give for `Cc1nc(N)sc1-c1csc(Nc2ccccn2)n1` here?
Answer: Its displacement is -1.4% (inactive).

Question: With `Cc1ccc(-n2ncc3c(NNC(=O)c4ccco4)ncnc32)cc1C` as the compound, how does the displacement read?
Answer: Its displacement is 3% (inactive).

Question: `CCOC(=O)C(C(=O)OCC)c1cc(Br)c2noc3c2c1C(=O)c1ccccc1-3` was tested. Which displacement did it give?
Answer: Its displacement is 102% (active).

Question: For `CCOc1ccc2noc3c2c1C(=O)c1ccccc1-3`, which displacement is on record?
Answer: The displacement was 37.3% (inactive).

Question: How did the displacement turn out when `COc1ccc(N2CCN(C(C)C(=O)N3CCc4ccccc43)CC2)cc1` (stereo not given) was run?
Answer: Its displacement is -5.4% (inactive).

Question: How did the displacement turn out when `Cc1ccc(C(=O)Nc2ccc(Oc3ccc(C(=O)O)c(C(=O)O)c3)cc2)cc1C` was run?
Answer: Its displacement is -3% (inactive).

Question: Which displacement does the source give for `NS(=O)(=O)c1ccc(NC(=O)c2ccc(-c3ccccc3)cc2)cc1` here?
Answer: Its displacement is 42.1% (inactive).

Question: For `CCN1C(=C(C#N)C#N)C=Cc2ccccc21`, which displacement is on record?
Answer: The displacement was 8.2% (inactive).

Question: How did the displacement turn out when `COc1ccc(-c2nc3c4ccccc4ccn3c2CN2CCOCC2)cc1OC` was run?
Answer: Its displacement is 13.8% (inactive).

Question: With `Cn1c(Cc2csc(N)n2)nnc1SCC(=O)NC1CCCCC1` as the compound, how does the displacement read?
Answer: The displacement was 0.1% (inactive).

Question: For `COc1ccc(C2=[N+]([O-])C(C)(C)C(c3ccccc3)=N2)cc1`, which displacement is on record?
Answer: Its displacement is 6.6% (inactive).

Question: With `COC(=O)CCSc1nc(N2CCOCC2)c2c(c1C#N)CC(C)(C)OC2` as the compound, how does the displacement read?
Answer: Its displacement is 1.2% (inactive).

Question: How did the displacement turn out when `COCCNC(=S)N(CCc1c(C)[nH]c2ccc(C)cc12)Cc1ccco1` was run?
Answer: The displacement was 1.4% (inactive).

Question: `O=C(Nc1ccc(S(=O)(=O)N2CCOCC2)cc1)c1ccc(F)cc1` was tested. Which displacement did it give?
Answer: The displacement was 10.6% (inactive).

Question: How did the displacement turn out when `COc1ccc(OCCn2c(N)nc3ccccc32)cc1` was run?
Answer: The displacement was 3.4% (inactive).

Question: How did the displacement turn out when `COc1ccc2c(c1O)C(=O)c1ccccc1C2=O` was run?
Answer: Its displacement is 2.4% (inactive).

Question: Which displacement does the source give for `COc1ccccc1NC(=O)CN(Cc1ccco1)C(=O)c1ccc(-n2nc(C)cc2C)cc1` here?
Answer: The displacement was -1.4% (inactive).

Question: How did the displacement turn out when `Oc1ccccc1/C=N/Nc1cccc2cccnc12` was run?
Answer: The displacement was -2.4% (inactive).

Question: Which displacement does the source give for `OCCNC(=S)Nc1ccc2nsnc2c1` here?
Answer: Its displacement is -1.1% (inactive).

Question: For `COc1ccc(CCn2c(N)c(C(=O)NCc3ccco3)c3nc4ccccc4nc32)cc1`, which displacement is on record?
Answer: Its displacement is 57.5% (active).

Question: Which displacement does the source give for `CCOC(=O)c1nn(-c2cccc(OC)c2)c2nc(CC)c(C#N)c(=O)n12` here?
Answer: The displacement was 12.2% (inactive).

Question: Which displacement does the source give for `CCO/C=C1\C(=O)N(c2ccccc2)C(=O)c2ccccc21` here?
Answer: The displacement was 1.1% (inactive).

Question: `CC1=C([N+](=O)[O-])C(c2ccccc2)NC(=O)N1` (stereo not given) was tested. Which displacement did it give?
Answer: Its displacement is -5.5% (inactive).

Question: For `CSc1ccc(/C=C/C(=O)N2CCCN(C)CC2)cc1`, which displacement is on record?
Answer: The displacement was 4% (inactive).

Question: Which displacement does the source give for `COC(=O)c1ccc2c(=O)n(CCCN3CCCC3=O)c(=S)[nH]c2c1` here?
Answer: Its displacement is -3.7% (inactive).

Question: How did the displacement turn out when `O=c1cc2oc3cc(O)c(O)cc3c(-c3ccccc3[N+](=O)[O-])c-2cc1O` was run?
Answer: Its displacement is 48.7% (inactive).

Question: With `O=C(NN1C(=O)C2C3C=CC(C3)C2C1=O)c1ccncc1` (stereo not given) as the compound, how does the displacement read?
Answer: The displacement was 3.2% (inactive).

Question: `C=CCNC(=S)Nc1ccc2nc(C)c(C)nc2c1` was tested. Which displacement did it give?
Answer: The displacement was 3.4% (inactive).

Question: `CCc1nc(Cl)c(C#N)c2c1CCCC2` was tested. Which displacement did it give?
Answer: Its displacement is 3.8% (inactive).

Question: Which displacement does the source give for `Cc1ccc(S(=O)(=O)N2CCN(c3cccc(C)c3)CC2)cc1` here?
Answer: Its displacement is 12.1% (inactive).

Question: For `O=C(NCc1ccccc1)c1cc(-c2cccs2)on1`, which displacement is on record?
Answer: Its displacement is -1.2% (inactive).

Question: How did the displacement turn out when `O=S(=O)(O)c1cccc(N=Nc2c(O)ccc3ccccc23)c1` was run?
Answer: Its displacement is -4.3% (inactive).

Question: With `Oc1c(/C=N/Nc2cccc3cccnc23)ccc2ccccc12` as the compound, how does the displacement read?
Answer: Its displacement is 93.1% (active).

Question: For `CN(CC(=O)Nc1cccc(F)c1)C(=O)c1ccc(-c2ccc(Cl)cc2)o1`, which displacement is on record?
Answer: Its displacement is 4.6% (inactive).

Question: How did the displacement turn out when `CCN(CC)C(=O)c1ccc2c(c1[N+](=O)[O-])C(=O)c1ccccc1C2=O` was run?
Answer: The displacement was 34.3% (inactive).

Question: `O=c1[nH]c(-c2ccc3c(c2)OCO3)nc2c1sc(=S)n2-c1ccccc1` was tested. Which displacement did it give?
Answer: Its displacement is 1.9% (inactive).

Question: `O=C(CN1C(=O)N/C(=C\c2ccccc2OCc2ccc(C(=O)O)cc2)C1=O)Nc1ccccc1F` was tested. Which displacement did it give?
Answer: Its displacement is 10.4% (inactive).

Question: For `Cc1c(C)n(C(=O)CSc2ncn[nH]2)c2ccccc12`, which displacement is on record?
Answer: Its displacement is -4.9% (inactive).

Question: How did the displacement turn out when `Cc1ccc(NC2=CC(=O)C(=O)c3ccccc32)cc1` was run?
Answer: The displacement was 3.3% (inactive).

Question: With `CCOC(=O)c1sc(=S)n(CC)c1N` as the compound, how does the displacement read?
Answer: The displacement was -0.9% (inactive).

Question: `CC(C)(C)c1nnc(N/N=C/c2ccccc2)n(N)c1=O` was tested. Which displacement did it give?
Answer: The displacement was 51.9% (active).

Question: Which displacement does the source give for `CC(C)(C)C(=O)Nc1ccc(C(=O)Nc2cccc(Oc3ccc(C(=O)O)c(C(=O)O)c3)c2)cc1` here?
Answer: The displacement was 24% (inactive).

Question: With `CCN(CC)CCOC(=O)c1ccc(N/C=C(/C#N)c2nc(-c3cccc(OC)c3)cs2)cc1` as the compound, how does the displacement read?
Answer: The displacement was -5.2% (inactive).

Question: With `CCOC(=O)c1ccc(-n2c(O)c(/C=N/NC(=O)C3COc4ccccc4O3)c3ccccc3c2=O)cc1` (stereo not given) as the compound, how does the displacement read?
Answer: Its displacement is -6% (inactive).

Question: For `CC1=C(C#N)c2nc(N)c(C#N)c(C)c2/C1=C\c1ccc(C)cc1`, which displacement is on record?
Answer: The displacement was -2.8% (inactive).

Question: `Nc1ccc(Br)c2c1C(=O)c1ccccc1C2=O` was tested. Which displacement did it give?
Answer: Its displacement is 7.9% (inactive).

Question: With `CCOC(=O)CNC(=S)N(Cc1cccs1)C1CCCC1` as the compound, how does the displacement read?
Answer: Its displacement is 0.7% (inactive).

Question: How did the displacement turn out when `CCOCCCNc1nc2c(C)cccn2c(=O)c1/C=C1\SC(=S)N(CC(C)C)C1=O` was run?
Answer: Its displacement is -1.2% (inactive).

Question: How did the displacement turn out when `C=CCn1c(SCCC)nc(O)cc1=O` was run?
Answer: Its displacement is 3% (inactive).
